Results taken from ChEMBL document CHEMBL4513139, “CO-ADD screening of University of Strathclyde (UK) compounds”.
Entries with a potency or affinity are not part of this list.

Tested on: Staphylococcus aureus
Details: Concentration 32 ug.mL-1; ASSAY_TEST Inhibition of Bacterial Growth; detection method Absorption (OD600); MEDIA CAMHB; plate type 384well; NBS; CORNING #3640; time 18 hr

Row | Structure (SMILES) | Inhibition
1 | Cn1cc(NC(=O)c2cc(NC(=O)CCC(=O)O)cn2C)cc1C(=O)NCCN1CCOCC1.O=C(O)C(F)(F)F | -10.46%
2 | COc1ccc(CC(=O)Nc2cc(C(=O)Nc3cc(C(=O)Nc4cn(CCCN(C)C)cn4)n(C)c3)n(C)c2)cc1.O=C(O)C(F)(F)F | 6.27%
3 | Cc1ncc(CNc2ccc(Cl)cc2)c(N)n1 | -1.15%
4 | COc1cccc(C(=O)Nc2cc(C(=O)Nc3cc(C(=O)Nc4cn(CCCN(C)C)cn4)n(C)c3)n(C)c2)c1.O=C(O)C(F)(F)F | 20.04%
5 | COc1cccc(C(=N)Nc2cc(C(=O)Nc3cc(C(=O)Nc4cc(C(=O)NCCCN(C)C)n(C)c4)n(C)c3)n(C)c2)c1.O=C(O)C(F)(F)F.O=C(O)C(F)(F)F | -1.63%
6 | Cn1cc(NC(=O)c2cc(NC(=O)c3sc(N)nc3C(F)(F)F)cn2C)cc1C(=O)NCCN1CCOCC1.O=C(O)C(F)(F)F | 12.04%
7 | Cc1ncc(Cn2cc(CCC(=O)O)nn2)c(N)n1.O=C(O)C(F)(F)F | 15.37%
8 | Cc1ncc(CNc2ccc(C(F)(F)F)cc2)c(N)n1 | -6.95%
9 | COCCOC1CCN(C(=O)c2cc(NC(=O)c3cc(NC(=O)c4ccc(/C=C/c5ccc(OC)cc5)cc4)cn3C)cn2C)CC1.O=S(=O)(O)O | 99.55%
10 | CC(C)c1sc(N)nc1C(=O)Nc1cc(C(=O)Nc2cc(C(=O)NCCN3CCOCC3)n(C)c2)n(C)c1.O=C(O)C(F)(F)F | 1.1%
11 | CC(C)c1sc(N)nc1C(=O)Nc1cc(C(=O)NCCN2CCOCC2)n(C)c1.O=C(O)C(F)(F)F | 4.82%
12 | Cn1cc(NC(=O)c2cc(NC(=O)c3ccc(/C=C/c4cccc(F)c4)cc3)cn2C)cc1C(=O)NCCN1CCOCC1.O=C(O)C(F)(F)F | 33.99%
13 | Cc1ncc(Cn2cc(CCCO)nn2)c(N)n1 | 13.2%
14 | CCOC(=O)c1cc(NC(=O)c2cc(NC(=O)c3nc(N)sc3CCC(C)C)cn2C)cn1C | 16.22%
15 | Cn1cc(NC(=O)c2cc(NC(=O)c3sc(N)nc3C(F)(F)F)cn2C)cc1C(=O)NCCC(=N)N.O=C(O)C(F)(F)F | -17.29%
16 | CC(C)CCc1sc(NC(=O)c2cc(NC(=O)c3cc(NC(=O)c4ccc(C(=O)O)cc4)cn3C)cn2C)nc1C(=O)NCCCN(C)C.O=C(O)C(F)(F)F | 8.57%
17 | Cc1ccc(S(=O)(=O)NCCc2cn(Cc3cnc(C)nc3N)nn2)cc1 | 16.06%
18 | Cn1cc(NC(=O)c2cc(NC(=O)c3cc(NC(=O)c4ccc(Cl)cc4Cl)cn3C)cn2C)cc1C(=O)NCCN1CCOCC1.O=C(O)C(F)(F)F | 45.87%
19 | Cc1ncc(Cn2cc(CCCN)nn2)c(N)n1.Cl | 14.19%
20 | CN(C)CCCNC(=O)c1cc(NC(=O)c2cc(NC(=O)c3cc4ccccc4cn3)cn2C)cn1C.O=C(O)C(F)(F)F | 20.5%
21 | Cc1ncc(CO)c(N)n1 | 1.81%
22 | COc1cccc(C(=N)Nc2cc(C(=O)Nc3cc(C(=O)Nc4cn(CCCN(C)C)cn4)n(C)c3)n(C)c2)c1.O=C(O)C(F)(F)F.O=C(O)C(F)(F)F | 18.77%
23 | COc1cccc(/C=C/c2ccc(C(=O)Nc3cc(C(=O)Nc4cc(C(=O)NCCN(C)C)n(C)c4)n(C)c3)cc2)c1.O=C(O)C(F)(F)F | 98.95%
24 | CC(C)CCc1sc(N)nc1C(=O)Nc1cc(C(=O)Nc2cc(C(=O)NCCN3CCOCC3)n(C)c2)n(C)c1.O=C(O)C(F)(F)F | 26.32%
25 | Cc1ncc(Cn2cc(CCO)nn2)c(N)n1 | 21.55%
26 | COC(=O)CCC(=O)Nc1cc(C(=O)Nc2cc(C(=O)NCCN3CCOCC3)n(C)c2)n(C)c1.O=C(O)C(F)(F)F | 3.68%
27 | CC(=O)Nc1cc(C(=O)Nc2cc(C(=O)Nc3cc(C(=O)NCCCN(C)C)n(CCC(C)C)c3)n(C)c2)n(C)c1.O=C(O)C(F)(F)F | 9.82%
28 | COc1cccc(C(=N)Nc2cc(C(=O)Nc3cc(C(=O)Nc4cc(C(=O)NCCCN5CCOCC5)n(C)c4)n(C)c3)n(C)c2)c1.O=C(O)C(F)(F)F.O=C(O)C(F)(F)F | 26.72%
29 | CC(=N)Nc1cc(C(=O)Nc2cc(C(=O)Nc3cc(C(=O)NCCN4CCOCC4)n(C)c3)n(C)c2)n(C)c1.O=C(O)C(F)(F)F.O=C(O)C(F)(F)F | 23.57%
